# Test system: T1, MINK
# T1 construct: gene MINK1
# Conditions: concentration: 1 μM, replicates: in singlicate; n = 1
# 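Also: KINOMEscan kinase panel screen.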
row,SMILES,%Inh [%]
1,CN1CCN(Cc2ccc(NC(=O)Nc3ccc(N(C)c4ccnc(Nc5ccc(CS(C)(=O)=O)cc5)n4)cc3)cc2)CC1.Cl [GW827654],95.6
2,COc1ccc(C)c(Nc2ccnc(Nc3ccc(-c4cnc[nH]4)cc3)n2)c1.Cl [GW784041],44
3,Cc1ccc(NC(=O)c2ccnc(N3CCCCC3)c2)cc1-c1ccc(C(=O)NCC2CC2)cc1 [GW775610],5
4,CC(C)NCC(Cc1ccccc1)NC(=O)c1cc(Br)c(-c2ccnc3[nH]ccc23)s1.Cl.Cl (stereo not shown) [GSK1383281],37
5,N#Cc1cnc2cc(-c3cnc(CNCCN4CCOCC4)s3)ccc2c1Nc1ccc(Oc2ccccc2)cc1 [GW664114],95.2
6,O=C1NC(=O)C(c2ccccc2Cl)=C1Nc1cccc(Cl)c1 [SB-342409],0
7,COc1cc(Nc2ccnc3cc(-c4ccncc4)ccc23)cc(OC)c1OC.Cl [GW494610],95.1
8,O=C(Nc1n[nH]c2nc(-c3cccc(O)c3)ccc12)C1CC1 [SB-711805],51
9,COC(=O)Nc1nc2ccc(Oc3ccc(NC(=O)Nc4cc(C(F)(F)F)ccc4F)cc3)cc2[nH]1.Cl [GW654607],15
10,Cc1ccc(O)cc1Nc1ccnc2ccc(C(C)(C)C)cc12 [GW856805],10
11,O=C(Nc1n[nH]c2nc(-c3ccccc3)ccc12)C1CC1 [SB-708999],71
12,Fc1cc(Cl)ccc1Nc1ccnc2cc(-c3ccc(CN4CCOCC4)o3)ccc12 [GW560109],58
13,Cc1ccc(Nc2ccnc(Nc3ccc(C)c(F)c3)n2)cc1O.Cl [GW582868],0
14,COc1ccc(NC(=O)c2ccoc2)cc1-c1ccc(C(=O)NCC2CC2)cc1 [GW810437],7
15,Cn1cc(-c2cnc(N)c3c(-c4ccc5c(c4)CCN5C(=O)Cc4ccccc4)csc23)cn1 [GSK2593074],16
16,Cc1ccc(NC(=O)c2ccc(Cl)c(Cl)c2)cc1-c1ccc(C(=O)Nc2ccncc2)cc1 [GSK1398460],6
17,Cl.O=C(Nc1ccc(Oc2ccc3[nH]c(NC(=O)c4ccco4)nc3c2)cc1)Nc1cc(C(F)(F)F)ccc1F [GW683134],0
18,Nc1ncc(-c2cn[nH]c2)c2scc(-c3ccc4c(c3)CCN4C(=O)Cc3ccccc3)c12 [GSK2593067],33
19,O=C(O)C(F)(F)F.O=c1[nH]ccc2nc(N[C@@H]3CCNC3)nc(Nc3ccc4c(c3)S(=O)(=O)CC4)c12 [GSK2181306],96.6

row,SMILES,%Inh [%]
1,COc1ccc(C2=C(Nc3cccc(O)c3)C(=O)NC2=O)cc1 [SB-390766],0
2,CSc1ccc(NC2=C(c3ccc(Cl)cc3)C(=O)NC2=O)cc1 [SB-317658],0
3,Cc1cccc(Nc2nc(N[C@H]3CCCC[C@H]3N)ncc2C(N)=O)c1.Cl [GSK986310],73
4,NCCC(NC(=O)c1cc(Br)c(-c2ccnc3[nH]ccc23)s1)c1ccccc1.O=C(O)C(F)(F)F.O=C(O)C(F)(F)F (stereo not shown) [GSK1307810],55
5,CN(c1ccc(NC(=O)Nc2cccc(Cl)c2)cc1)c1ccnc(N)n1.Cl [GW830707],0
6,Fc1cc(Cl)ccc1Nc1ccnc2cc(-c3ccc(CN4CCSCC4)o3)ccc12 [GW560106],63
7,Cn1cc(-c2ccc3c(c2)CCN3C(=O)Cc2cc(F)cc(F)c2F)c2c(N)ncnc21 [GSK2634140],21
8,CCn1cnc2c(NCc3ccccc3)ncnc21 [SKF-96418],12
9,COC(=O)Nc1nc2ccc(Oc3ccc(CC(=O)Nc4cc(C(F)(F)F)ccc4F)cc3)cc2[nH]1 [GW680903],0
10,Cl.Cl.NCC(NC(=O)c1cc(-c2cccnc2)c(-c2ccnc3[nH]ccc23)s1)c1ccccc1 (stereo not shown) [GSK1323434],80
11,CN(c1ccc(NC(=O)N2CCN(CCCN3CCOCC3)CC2)cc1)c1ccnc(Nc2ccc(CS(C)(=O)=O)cc2)n1.Cl [GW830899],0
12,COc1cccc(-c2nc(-c3ccccc3)[nH]c2-c2ccncc2)c1 [SB-610250],10
13,Cl.Cl.NC(CNC(=O)c1cc(Br)c(-c2ccnc3[nH]ccc23)s1)c1ccccc1 (stereo not shown) [GSK1322949],69
14,O=C(Nc1n[nH]c2cc(-c3cccs3)ccc12)C1CC1 [SB-731284],67
15,CN(c1ccc2c(c1)nc(NCc1ccccc1)n2C)c1ccnc(Nc2ccc(CS(C)(=O)=O)cc2)n1.Cl [GW811603],0
16,CCOc1nccc(-c2c(-c3ccc(F)cc3)ncn2C2CCNCC2)n1 [SB-249175],49
17,CC(C)(C)c1ccc(C(=O)Nc2cn3cc(-n4ccnc4)ccc3n2)cc1,18
18,CNc1nccc(-c2ccc3c(N)n[nH]c3c2)n1 [GSK2206003],59
